Screening data from PubChem BioAssay.
An excerpt weighted towards active compounds, which were near 5.4% of everything screened.
aDG glyco up – increases alpha dystroglycan glycosylation. Pro5-aDG cells, alpha-DG glycosylation AlphaScreen (IIH6); 0% Pro5, 100% B10-LARGE cell signal. activation, % at 10 µM. 0.22% of 360,000 active. AID 624168;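 active = activation of at least 8% versus controls, or a plate z-score of at least 8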;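 note: Pro5 are CHO cells carrying HIG-tagged alpha-DG that lacks glycosylation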
rCAG binder – binds r(CAG) RNA repeats | inhibition, % at 3 µM | 1.3% of 370,000 active | r(CAG) RNA repeat, TO-PRO-1 dye displacement fluorescence;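 active = inhibition above the plate cutoff, the mean of all test compounds on that plate plus 3 SD, cut at about 35% in these data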;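 note: 0% = DMSO alone and 100% = 100 µM mitoxantrone as full dye displacement; higher means more dye released from RNA so lower well fluorescence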
PHOSPHO1 inh – PHOSPHO1 (human) inhibition | 1.1% of 290,000 active | inhibition, % at 13.3 µM | recombinant PHOSPHO1, absorbance phosphatase assay; in the data active = inhibition above about 60%
Target sequence (Q8TCT1 whole entry, looked up): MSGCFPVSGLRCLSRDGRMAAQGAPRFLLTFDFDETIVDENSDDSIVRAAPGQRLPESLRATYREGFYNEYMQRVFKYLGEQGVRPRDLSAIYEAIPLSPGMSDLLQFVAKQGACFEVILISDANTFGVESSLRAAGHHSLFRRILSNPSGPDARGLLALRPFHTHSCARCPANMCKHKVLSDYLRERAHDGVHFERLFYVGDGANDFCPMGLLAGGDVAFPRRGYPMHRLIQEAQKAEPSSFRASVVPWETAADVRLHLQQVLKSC
A3G deaminase – blocks human APOBEC3G single-stranded DNA deamination. recombinant A3G, ssDNA deamination FAM/TAMRA fluorescence. inhibition, % at 20 µM. 0.28% of 330,000 active;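 active = inhibition of at least 40% at 20 µM, with no more than 30% in the related APOBEC3A deaminase screen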;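 note: plate controls were DMSO wells with A3G for no effect and wells lacking A3G enzyme for full effect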
ALR H2O2 inh – inhibitors of human sulfhydryl oxidase ALR; P55789; purified ALR, DTT oxidation, H2O2 HRP-luminol luminescence; inhibition, % (test concentration not listed); 3.8% of 290,000 active; AID 485317;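 active = mean replicate inhibition above about 79%, with every replicate also reaching it, limit read from the data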
Target sequence (P55789 whole entry, looked up): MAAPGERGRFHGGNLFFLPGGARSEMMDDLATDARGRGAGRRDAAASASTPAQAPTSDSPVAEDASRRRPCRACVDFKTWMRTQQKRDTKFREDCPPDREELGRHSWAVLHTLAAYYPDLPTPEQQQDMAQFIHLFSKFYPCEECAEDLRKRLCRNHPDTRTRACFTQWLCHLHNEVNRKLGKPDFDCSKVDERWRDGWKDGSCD
A3A deaminase – blocks human APOBEC3A ssDNA deamination. recombinant A3A, FAM/TAMRA ssDNA deamination fluorescence. inhibition, % at 20 µM. 0.41% of 330,000 active;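 active = at least 40% inhibition at 20 µM here, with at most 30% in a related deaminase screen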;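 note: plate controls were A3A with DMSO for no effect and wells lacking A3A enzyme for full effect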
An asterisk follows results filed as active; . = no result shown.

SMILES	aDG glyco up	rCAG binder	PHOSPHO1 inh	A3G deaminase	ALR H2O2 inh	A3A deaminase
CC1CCC2(CCC(=O)N2CCCOC(=O)c2ccccc2)CC1 (centres undefined)	.	-3	.	.	.	.
COc1ccc(-c2ccc3c(c2)S(=O)(=O)c2cccc(C(=O)NC4CC4)c2C3=O)cc1OC	0	2	.	-8	-5	0
COc1ccccc1NS(=O)(=O)c1cc(NC(=O)c2sc3cc(Cl)ccc3c2Cl)ccc1C	0	6	43	-4	-9	-3
CC(C)NC(=O)Cn1nnc(-c2ccccc2)c1COc1ccc2ccccc2c1	0	0	.	.	.	.
Nc1[nH]c(C(=O)c2ccc(Br)cc2)c(-c2ccccn2)c1C(=O)NCCc1c[nH]c2ccccc12	.	10	.	.	.	.
O=C(N/C(=C/c1cn(-c2ccccc2)nc1-c1ccccc1)C(=O)N1CCOCC1)c1ccccc1	.	.	6	-2	10	5
Cc1nc2ccc(C(=O)N3CCN(C(=O)C(Cl)Cl)CC3)cc2n1C1CCCC1	.	4	.	.	.	.
Cc1c(C(=O)NC2=NCCS2)oc2ccccc12	0	-1	28	-6	97*	-2
Cc1c(NC(=O)C2CCCN(S(=O)(=O)c3ccc(Br)s3)C2)c(=O)n(-c2ccccc2)n1C (centres undefined)	.	1	.	.	.	.
Cc1cccc(NC(=S)Nc2ccccn2)c1	1	0	-17	2	-6	1
CCOC(=O)c1ccc2[nH]c(C)c(C)c2c1	0	4	.	0	98*	-11
COC(=O)C1=C(C(=O)OC)[C@@H]2N(C)c3ccc(OC)cc3[C@@]23C[C@@H](C(=O)OC)N=C3N1	0	1	22	-7	77*	-4
COC(=O)[C@]12C[C@H](CC(=O)NCCCN3CCCC3=O)C(=O)N(CCC3=CCCCC3)C1=C[C@H](COCc1ccccc1)O[C@@H]2C	.	1	.	.	.	.
C#CCOCCOCCOCCNc1nc(N2CCN(C(=O)Cn3cc(CCO)nn3)CC2)nc(N2CCN(C(=O)[C@H](Cc3ccc(O)cc3)n3cc(CCO)nn3)CC2)n1	0	1	.	.	.	.
CC1CCN(CC(=O)N2c3ccccc3CCc3ccccc32)CC1	0	-5	-42	-9	84*	0
CCCCN(C)S(=O)(=O)c1ccc(C(=O)Nc2nnc(C3=COCCO3)o2)cc1	0	23	-4	-8	91*	-1
COc1cccc(/C=N/Nc2ccc(S(=O)(=O)O)cc2)c1O	0	8	92*	-6	-1	-1
Cc1ccc(S(=O)(=O)N2[C@@H](c3ccc(C(C)(C)C)cc3)C(C(=O)O)=CC[C@H]2c2ccc(Cl)cc2)cc1	0	89*	.	-4	.	-2
CN(C)c1ccc(NC(=O)CCCCCn2nnc3ccccc3c2=O)cc1	0	-5	43	6	99*	-1
COC(=O)[C@]12C[C@H](CC(=O)N3CCOCC3)C(=O)N(Cc3ccccc3)C1=C[C@H](C(C)C)O[C@@H]2C1CC1	.	-2	.	.	.	.
CCOC(=O)CNC(=O)CSc1nnc(-c2ccc(C(C)(C)C)cc2)n1-c1ccc(Cl)cc1	.	3	.	.	.	.
CCOC(=O)c1c(-c2ccccc2)[nH]c2ccc(O)cc12	0	-3	-27	-6	98*	-1
Cc1cc(C)cc(NC(=S)Nc2ccccn2)c1	1	1	-6	-3	97*	-4
CCc1c(Cc2ccccc2)ncn1CCc1ccccc1OC	.	4	.	.	.	.
COc1ccc(N2CCN(S(=O)(=O)CCNC(=O)COc3ccccc3OC)CC2)cc1	0	-5	-22	-5	93*	-8
SMILES	aDG glyco up	rCAG binder	PHOSPHO1 inh	A3G deaminase	ALR H2O2 inh	A3A deaminase
COc1cc(/C=N/NC(=O)/C(=C\c2ccc([N+](=O)[O-])cc2)NC(=O)c2ccccc2)cc(OC)c1O	0	28	-9	0	9	1
COc1cc(NC(=O)CSc2nc(=O)n(CCCN3CCOCC3)c3c2CCC3)cc(OC)c1	0	0	.	-1	99*	3
Cc1cccc(-c2nc(CSCC(=O)N3CCN(c4ccccn4)CC3)c(C)o2)c1	0	-8	16	-3	.	0
Cc1cc(N2CCN(CC(C)(C)O)C[C@@H]2C)ccc1N1CCN(Cc2ccccc2)[C@@H](C)C1	.	1	.	.	.	.
S=C(Nc1ccc(Nc2ccccc2)cc1)N1CCN(c2ncccn2)CC1	0	2	-5	-4	98*	-4
CN1CCN(C(=O)C(N)Cc2ccccc2)CC1 (centres undefined)	0	-3	63*	-5	-4	0
O=C(NCc1ccc2c(c1)OCO2)C1CC(=O)N(C2CCCC2)C1 (centres undefined)	0	0	64*	-2	-10	-7
NC(=O)c1ccc(NC(=O)CSc2nnc(-c3ccccc3)n2-c2ccccc2)cc1	.	3	.	.	.	.
COc1cc(-c2nc3ccccn3c2N)ccc1O	0	-1	18	-1	.	-3
Cc1ccc(S(=O)(=O)NNC(=O)c2ccc(O)cc2)cc1	0	-1	1	-12	97*	-3
Cc1cc(Nc2cc(F)c(F)c(F)c2)cc(=O)n1-c1cc(F)c(F)c(F)c1	.	0	.	.	.	.
C[C@H](CO)N1C[C@H](C)[C@H](CN(C)Cc2cccc(F)c2)Oc2ncc(C3=CCCC3)cc2C1=O	.	3	.	.	.	.
Cc1sc2nc(SCc3ccccc3)n(Cc3ccco3)c(=O)c2c1C	0	5	13	1	3	7
O=C(CCC(=O)N1CCN(c2ccc(O)cc2)CC1)c1cccs1	0	1	20	16	99*	-7
CC(=O)C(=Nc1ccccc1Cl)NNc1ccc(Cl)cc1	1	-1	2	7	95*	-3
Cc1ccc2c([N+](=O)[O-])c(C)ccc2n1	0	1	65*	-6	.	-1
Cc1cc(C)cc(C(=O)OCCN(C)C2CN(Cc3cn(Cc4ccc([N+](=O)[O-])cc4)nn3)S(=O)(=O)C2)c1 (centres undefined)	.	3	.	.	.	.
COc1cc(/C=N/Nc2nncn2/N=C/c2ccc(O)c(OC)c2)ccc1O	0	-3	-5	-7	99*	-4
Cc1ccc(NC(=O)CSCc2ccco2)cc1	0	0	57	-5	99*	-1
O=C(CCCc1c[nH]c2ccccc12)NCc1ccc2c(c1)OCO2	0	-4	3	-5	.	-3
CCC(C(=O)NC1CC1)n1nc(C)c2c(C)n(-c3ccccc3)nc2c1=O (centres undefined)	0	-4	65*	4	-6	1
CC(C)(C=O)C1=CC(=O)c2ccccc2C1=O	0	18	3	.	96*	.
Cc1ccc(S(=O)(=O)NCC2(c3ccccc3)CCOCC2)cc1	0	-1	-20	-6	.	1
COc1ccc(CNC(=O)[C@H](C)NC(=O)N2CCn3c2nc2ccccc23)cc1	0	-5	70*	-4	-2	-4
O=C(O)c1cccc(S(=O)(=O)N2CCC(Cc3ccccc3)CC2)c1	0	22	30	-3	5	-3
CC(=O)Nc1cccc(NC(=O)CSc2nc(=O)n(CCN3CCOCC3)c3c2CCCC3)c1	0	-3	.	-1	99*	-1
CNCC(O)CN(c1ccccc1)c1ccccc1 (centres undefined)	0	-1	16	-6	99*	-1
CCOC(=O)C(=NO)C1=CSC2=NNC(C)(C)N12	0	32	.	.	.	.
